Several values for one entry are separate records, joined by “and”; a condition that tells them apart may be missing. Identical values can stand only once. Screen size: about 5,500 compounds; about 2,000 (36%) were called active. Not shown: some 18% with an inconclusive outcome. Rule as the data show it: active = normalized growth mostly below about 0.91 (no sharp cut-off); inconclusive = no clear call, values can overlap the other calls; inactive = mostly above about 0.92. Some of the results follow.
Assay: chemical genetic growth profiling, strain panel (AID 1159580);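 also: tested at 20 µM; growth read once vehicle control cultures reached saturation at 30 °C; 1 = growth at the plate median or of vehicle wells; lower values mean less growth of the strain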
Conditions: growth OD

Measured: normalized growth

NC(=O)c1cnccn1
inactive: S. cerevisiae deletion strains, locus YJR075W, strain HOC1, active compounds read low 1.03 | S. cerevisiae deletion strains, locus YKL009W, strain mrt4, active compounds read low 1.02 | S. cerevisiae deletion strains, locus YKL068W, active compounds read low 1 | S. cerevisiae deletion strains, locus YKL085W, strain MDH1 (second series), active compounds read low 1.01 | S. cerevisiae deletion strains, locus YKL085W, strain MDH1, active compounds read low 1.01 | S. cerevisiae deletion strains, locus YKL160W, strain elf1, active compounds read low 0.967 | S. cerevisiae deletion strains, locus YKL190W, strain CNB1, active compounds read low 1.01 | S. cerevisiae deletion strains, locus YKR001C, strain vps1, active compounds read low 0.999 | S. cerevisiae deletion strains, locus YKR026C, strain gcn3, active compounds read low 0.992 | S. cerevisiae deletion strains, locus YKR091W, strain srl3, active compounds read low 0.99 | S. cerevisiae deletion strains, locus YLL001W, strain dnm1, active compounds read low 0.955 | S. cerevisiae deletion strains, locus YLL026W, active compounds read low 0.979 | S. cerevisiae deletion strains, locus YLL041C, strain sdh2, active compounds read low 0.993 | S. cerevisiae deletion strains, locus YLR027C, strain aat2, active compounds read low 0.976 | S. cerevisiae deletion strains, locus YLR039C, strain RIC1, active compounds read low 1.05 | S. cerevisiae deletion strains, locus YLR058C, strain SHM2, active compounds read low 1 | S. cerevisiae deletion strains, locus YLR102C, strain apc9, active compounds read low 0.999 | S. cerevisiae deletion strains, locus YLR113W, strain HOG1, active compounds read low 0.99 | S. cerevisiae deletion strains, locus YLR221C, strain rsa3, active compounds read low 1.01 | S. cerevisiae deletion strains, locus YLR258W, strain gsy2, active compounds read low 1.01 | S. cerevisiae deletion strains, locus YLR262C, strain YPT6 (second series), active compounds read low 0.965 | S. cerevisiae deletion strains, locus YLR262C, strain YPT6, active compounds read low 0.979 | S. cerevisiae deletion strains, locus YLR268W, strain sec22, active compounds read low 1.05 | S. cerevisiae deletion strains, locus YLR320W, strain mms22, active compounds read low 0.981 | S. cerevisiae deletion strains, locus YLR330W, strain CHS5, active compounds read low 1.01 | S. cerevisiae deletion strains, locus YLR342W, strain FKS1 (second series), active compounds read low 1.02 | S. cerevisiae deletion strains, locus YLR342W, strain FKS1, active compounds read low 0.968 | S. cerevisiae deletion strains, locus YLR357W, strain rsc2, active compounds read low 0.967 | S. cerevisiae deletion strains, locus YLR370C, strain arc18, active compounds read low 0.999 | S. cerevisiae deletion strains, locus YLR371W, strain rom2, active compounds read low 1.01 | S. cerevisiae deletion strains, locus YLR384C, strain iki3, active compounds read low 0.977 | S. cerevisiae deletion strains, locus YLR418C, strain cdc73, active compounds read low 1 | S. cerevisiae deletion strains, locus YML016C, strain PPZ1, active compounds read low 1 | S. cerevisiae deletion strains, locus YML032C, strain rad52, active compounds read low 1.02 | S. cerevisiae deletion strains, locus YML120C, strain ndi1, active compounds read low 0.98 | S. cerevisiae deletion strains, locus YML124C, strain tub3, active compounds read low 0.998 | S. cerevisiae deletion strains, locus YMR058W, strain fet3, active compounds read low 0.98 | S. cerevisiae deletion strains, locus YMR078C, strain ctf18, active compounds read low 1 | S. cerevisiae deletion strains, locus YMR125W, strain sto1, active compounds read low 0.999 | S. cerevisiae deletion strains, locus YMR129W, active compounds read low 0.993 | S. cerevisiae deletion strains, locus YMR205C, strain PFK2, active compounds read low 0.998 | S. cerevisiae deletion strains, locus YMR223W, strain ubp8, active compounds read low 0.985 | S. cerevisiae deletion strains, locus YMR231W, strain pep5, active compounds read low 0.982 | S. cerevisiae deletion strains, locus YMR307W, strain GAS1, active compounds read low 1.01 | S. cerevisiae deletion strains, locus YNL067W, strain RPL9B, active compounds read low 1 | S. cerevisiae deletion strains, locus YNL071W, strain lat1, active compounds read low 1.01 | S. cerevisiae deletion strains, locus YNL128W, strain TEP1, active compounds read low 1.02 | S. cerevisiae deletion strains, locus YNL153C, strain GIM3, active compounds read low 1 | S. cerevisiae deletion strains, locus YNL175C, strain NOP13, active compounds read low 1 | S. cerevisiae deletion strains, locus YNL183C, strain NPR1, active compounds read low 0.998 | S. cerevisiae deletion strains, locus YNL197C, strain WHI3, active compounds read low 0.995 | S. cerevisiae deletion strains, locus YNL209W, strain ssb2, active compounds read low 1 | S. cerevisiae deletion strains, locus YNL224C, strain SQS1, active compounds read low 0.991 | S. cerevisiae deletion strains, locus YNL233W, strain BNI4, active compounds read low 1.01 | S. cerevisiae deletion strains, locus YNL248C, strain rpa49, active compounds read low 1.01 | S. cerevisiae deletion strains, locus YNL250W, strain rad50, active compounds read low 0.998 | S. cerevisiae deletion strains, locus YNL271C, strain bni1, active compounds read low 1 | S. cerevisiae deletion strains, locus YNL298W, strain CLA4, active compounds read low 0.997 | S. cerevisiae deletion strains, locus YNL307C, strain MCK1, active compounds read low 1.01 | S. cerevisiae deletion strains, locus YNL322C, strain KRE1 (second series), active compounds read low 0.984 | S. cerevisiae deletion strains, locus YNR049C, strain mso1, active compounds read low 0.998 | S. cerevisiae deletion strains, locus YNR052C, strain pop2, active compounds read low 0.99 | S. cerevisiae deletion strains, locus YOL006C, strain TOP1, active compounds read low 0.999 | S. cerevisiae deletion strains, locus YOL012C, strain htz1 1.57 | S. cerevisiae deletion strains, locus YOL147C, strain pex11, active compounds read low 1 | S. cerevisiae deletion strains, locus YOR001W, strain rrp6, active compounds read low 0.983 | S. cerevisiae deletion strains, locus YOR061W, strain CKA2, active compounds read low 1 | S. cerevisiae deletion strains, locus YOR069W, strain VPS5, active compounds read low 1.01 | S. cerevisiae deletion strains, locus YOR070C, strain gyp1, active compounds read low 1 | S. cerevisiae deletion strains, locus YOR080W, strain dia2, active compounds read low 0.978 | S. cerevisiae deletion strains, locus YOR083W, strain WHI5 (second series), active compounds read low 1.02 | S. cerevisiae deletion strains, locus YOR083W, strain WHI5, active compounds read low 0.955 | S. cerevisiae deletion strains, locus YOR106W, strain vam3, active compounds read low 0.992 | S. cerevisiae deletion strains, locus YOR136W, strain idh2, active compounds read low 0.988 | S. cerevisiae deletion strains, locus YOR144C, strain elg1, active compounds read low 1 | S. cerevisiae deletion strains, locus YOR184W, strain ser1, active compounds read low 1 | S. cerevisiae deletion strains, locus YOR231W, strain MKK1, active compounds read low 1 | S. cerevisiae deletion strains, locus YOR265W, strain rbl2, active compounds read low 0.985 | S. cerevisiae deletion strains, locus YOR270C, strain vph1, active compounds read low 1.02 | S. cerevisiae deletion strains, locus YOR290C, strain snf2, active compounds read low 1.02 | S. cerevisiae deletion strains, locus YOR316C, strain cot1, active compounds read low 1.01 | S. cerevisiae deletion strains, locus YPL051W, strain arl3, active compounds read low 0.993 | S. cerevisiae deletion strains, locus YPL055C, strain LGE1, active compounds read low 0.976 and 0.968 | S. cerevisiae deletion strains, locus YPL078C, strain atp4, active compounds read low 0.957 | S. cerevisiae deletion strains, locus YPL106C, strain sse1, active compounds read low 0.97 | S. cerevisiae deletion strains, locus YPL240C, strain hsp82, active compounds read low 0.979 | S. cerevisiae deletion strains, locus YPL241C, strain CIN2, active compounds read low 1.01 | S. cerevisiae deletion strains, locus YPL256C, strain CLN2, active compounds read low 1.02 | S. cerevisiae deletion strains, locus YPR119W, strain clb2, active compounds read low 1.01 | S. cerevisiae deletion strains, locus YPR141C, strain kar3, active compounds read low 0.993 | S. cerevisiae deletion strains, locus YPR163C, strain tif3, active compounds read low 1.01 | S. cerevisiae deletion strains, locus YPR167C, strain met16, active compounds read low 1.01 | S. cerevisiae deletion strains, strain wtn01, active compounds read low 1 | S. cerevisiae strains, strain wild type, active compounds read low 1.01

From PubChem BioAssay AID1159580 (chemical genetic matrix, 2015)
